Bioassay records as filed in PubChem.
This is one part of a sample in which hits are shown more often than they occur.
EphB4 antag = EphB4-ephrin-B2 interaction antagonists, primary screen, biochemical, TNYL-RAW peptide probe, fluorescence polarization; Ephrin type-B receptor 4 (Homo sapiens), P54760; EphB4 LBD / TNYL-RAW-Alexa532 peptide; inhibition, % at 7 µM; 97,000 compounds, 0.15% hits; AID 720, 2007;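 active = inhibition above the screen-wide mean inhibition plus 3 SD, cut at about 15% in these data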
DAT uptake mod = changed hDAT dopamine uptake under cocaine IC80, either direction, primary screen, cocaine antagonist project, cell-based, LLC-PK1 hDAT, [14C]-dopamine uptake, MLSMR; LLC-PK1 hDAT cells, [14C]-dopamine uptake with cocaine IC80; actives deviate in either direction; 110,000 compounds, 1.3% hits; Sodium-dependent dopamine transporter (Homo sapiens), Q01959; B-score at 10 µM;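 active = Z score or B-score, a plate-position-corrected score, falls beyond the plate's 99.7% confidence bounds, in either direction; inactive = both scores lie inside the 99.7% bounds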
D1 allo mod = D1 CRE-luciferase signal change, two-sided – cell-based, HEK293 D1, dopamine EC30, D1 allosteric modulator project, primary screen | B-score at 10 µM | dopamine EC30 potentiation; actives deviate in either direction | 58,000 compounds, 5.9% hits | D(1A) dopamine receptor (Homo sapiens), P21728;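 active = luminescence count or its row- and column-corrected plate score outside the 99.7% band of the plate's sample wells, on either side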
Target sequence (P21728 whole entry, looked up): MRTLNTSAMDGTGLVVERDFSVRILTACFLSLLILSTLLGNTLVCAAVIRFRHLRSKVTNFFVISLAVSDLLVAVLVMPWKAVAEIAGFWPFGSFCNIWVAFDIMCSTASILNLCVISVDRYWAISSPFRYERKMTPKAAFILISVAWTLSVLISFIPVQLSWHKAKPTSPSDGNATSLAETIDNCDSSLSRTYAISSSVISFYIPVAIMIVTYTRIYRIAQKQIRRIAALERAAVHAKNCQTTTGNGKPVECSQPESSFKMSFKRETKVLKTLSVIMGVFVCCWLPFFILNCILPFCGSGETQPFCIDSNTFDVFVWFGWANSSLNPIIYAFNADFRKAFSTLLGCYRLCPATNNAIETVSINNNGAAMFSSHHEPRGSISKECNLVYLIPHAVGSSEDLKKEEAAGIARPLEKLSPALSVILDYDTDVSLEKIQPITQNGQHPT
Numbers stand for hits; 0 = inactive; - = no result shown.

SMILES	EphB4 antag	DAT uptake mod	D1 allo mod
COc1nc(OC)nc(N2CCC(C(=O)NCc3ccco3)CC2)n1	-	0	0
Cc1ccc(N(CC(=O)N2CCc3ccccc32)S(=O)(=O)c2cccs2)cc1	0	0	-
O=C(Nc1ccc(NC(=O)c2ccco2)nc1)c1ccccn1	-	0	-4.1
CCn1c(=O)cc(SCC(=O)N2CCN(c3ccccc3F)CC2)c2ccccc21	0	0	-
CC(=O)Nc1ccc(SC(C)C(=O)NC(N)=O)cc1 (centres undefined)	0	0	-
CN1C(=O)/C(=C/c2ccccc2OCc2cccc(F)c2)NC1=S	0	0	-
CCOC(=O)c1c(NC(=O)CSc2nnc(-c3ccccc3)n2CC)sc(C(C)=O)c1C	0	2.5	0
COc1cccc(-c2cc(C(=O)N3CCCCCC3)no2)c1	0	0	-4.9
CCC1=C(OC(=O)N(CC)CC)N2C(=O)OC(=NCC3CC3)[C@]2(C)[C@H]2C1=CC[C@H]1C(=O)N(CC)C(=O)[C@H]12	-	0	-
O=C1NCCCC1C(=O)Nc1ccccc1C(F)(F)F (centres undefined)	0	0	-
CCNc1nc(NCC)nc(Nn2cnnc2)n1	0	0	0
O=C(O)c1cc(-c2ccccc2)nn1CC1CC(c2cccc([N+](=O)[O-])c2)=NO1 (centres undefined)	-	0	-
CCCCOC(=O)n1c(SCC(=O)N(C)C)nc2ccccc21	0	0	-7.3
N#Cc1ccc(CN2CCN(C(=O)c3ccccc3)CC2)c(Cl)c1	-	0	0
Cc1cc2c(cc1C)N(C(=O)CSc1nncn1C)C(C)(C)c1ssc(=S)c1-2	0	0	-
COc1cc(/C=C(/C(=O)c2cccs2)c2nc3ccccc3[nH]2)cc(OC)c1O	0	0	-
COCCn1c(=O)[nH]c2cc(C(=O)NCCCN3CCN(c4ccc(F)cc4)CC3)ccc2c1=O	0	0	-4.4
Cc1ccc(S(=O)(=O)NNC(=O)C2Cc3c(ccc4ccccc34)O2)cc1 (centres undefined)	0	-8.5	-
COCCCNC(=O)CC(NS(=O)(=O)c1ccc(Cl)cc1)c1ccc(OC)cc1 (centres undefined)	0	0	-
CC(C)Nc1ncnc2c1cnn2-c1ccc(Cl)cc1	-	0	-6.1
COc1ccc2[nH]c3nc(SC(C)C)nnc3c2c1	0	-	-4.03
C[N+](C)(C)CCOP(=O)(O)OP(=O)([O-])OC[C@H]1O[C@@H](n2ccc(N)nc2=O)[C@H](O)[C@@H]1O	-	0	-
Cc1cc(C)c2c(=O)[nH]n(C3CC(C)N(C)CC3C)c2n1 (centres undefined)	0	0	-1.9
COc1ccc(NC(=O)c2c(C(F)(F)F)nn(C)c2SCc2ccccc2Cl)cc1	0	0	-
C=CCNc1nc(N)c(C(=O)Nc2cc(C)on2)s1	0	0	-
SMILES	EphB4 antag	DAT uptake mod	D1 allo mod
CC1=C(C(=O)Nc2ccccc2)C(c2cccnc2)n2nc(-c3cccnc3)nc2N1 (centres undefined)	0	0	0
COC(=O)c1ccccc1NC(=O)CSc1ccccc1	-	-9	0
Cn1cccc1Cc1nnc(SCC(=O)Nc2ccc3c(c2)OCCO3)n1CCc1ccccc1	0	2.54	0
COc1ccc([C@@H]2Sc3ccccc3N(CCN(C)C)C(=O)[C@@H]2OC(C)=O)cc1	-	0	-6.8
O=C(N/N=C/c1cc([N+](=O)[O-])ccc1N1CCNCC1)c1ccc([N+](=O)[O-])cc1	0	0	-
COc1ccc(NC(=O)c2ccccn2)cc1	0	0	-
Cc1cc(C(=O)O)c2ccccc2n1	0	0	-
CCO[C@H]1OC(C(=O)O)=C[C@@H](C)[C@@H]1CCCO	-	0	-
CC1CCCN(S(=O)(=O)c2ccc3c(c2)CCN3C(=O)C2CCC2)C1 (centres undefined)	-	0	-4.1
COc1ccc(SCc2noc(C(=O)NC(C)C)c2C(=O)O)cc1	0	0	-
CCN(CC)CCCNC(=O)c1cc2c(-c3ccc(Cl)cc3)nn(C)c2s1	0	0	0
COc1ccccc1N=c1oc2c(OC)cccc2cc1C(=O)NCc1ccco1	0	0	0
O=C(C1COc2ccccc2O1)N1CCOCC1 (centres undefined)	0	0	0
CC(=O)N1CCN(c2ccc(NC(=O)c3ccc4c(c3)OCCO4)cc2)CC1	0	0	0
CCn1cc(C(=O)Nc2ccccc2C(=O)OC)c(=O)c2ccc(C)nc21	-	-	0
COc1ccc(-c2[nH]c(-c3ccc(C)cc3)nc2SCC(=O)NCc2ccco2)cc1OC	0	0	-
CCNC(=O)n1nccc1C(C)Oc1ccc(Cl)cc1 (centres undefined)	0	0	-
Nc1ccc(-n2nncc2-c2ccc(Cl)cc2)cc1	0	0	-
COc1ccc(-c2c3c(nc4sc5c(Cl)nc(C)nc5c24)CCC3)cc1	0	0	-
O=C(Nc1ccc(NC(=O)C23CC4CC(CC(C4)C2)C3)cn1)c1ccco1	0	0	0
Cc1cc2nc(SCCN3CCCC3)[nH]c2cc1C	-	-7.8	-
CC(C)(C)NS(=O)(=O)c1ccc(OCC(=O)NCCC2=CCCCC2)cc1	0	0	-
CCCCOc1ccc(CNC(=O)NS(=O)(=O)c2ccc(OCC)cc2)cc1	0	-9.1	-
CCOC(=O)c1cccc(NC(=O)C2CCCN(S(=O)(=O)c3c(C)nn(C)c3C)C2)c1 (centres undefined)	0	3	0
COc1ccc(-c2csc(NCc3ccco3)n2)cc1	-	0	-
SMILES	EphB4 antag	DAT uptake mod	D1 allo mod
CCOc1ccc2nc(NC(=O)Nc3cccs3)sc2c1	-	0	-3.8
CC(C)NC(=O)c1cc(-n2cnnc2)ccc1Cl	0	0	-
O=[n+]1c2c(n([O-])c3cc(Cl)ccc31)CCCC2	0	0.967	-
CCN(CC)C(=O)CSc1nc(N)c2c3c(sc2n1)CC(C)CC3 (centres undefined)	0	2.1	-
Nc1ccc(S(=O)(=O)N2CCCc3ccccc32)cc1	0	2.3	0
CCCn1c2ccccc2c2nnc(SC(CC)C(=O)Nc3cc(C)on3)nc21 (centres undefined)	0	0	-
c1ccc(CN2CCN(c3nc(-c4ccccc4)nc4ccccc34)CC2)cc1	0	0	-
CCn1c(SCC(=O)Nc2ccc3c(c2)OCO3)nc2ccccc21	0	0	-
COc1cccc(-c2cc(C(F)(F)F)nc(-n3cncn3)n2)c1	0	3.3	0
Cc1ccsc1C(=O)OCC(=O)NCc1ccc2c(c1)OCO2	-	0	0
CCOC(=O)c1cc(CC)sc1NC(=O)Cc1ccccc1	0	0	-
Cc1ccc(S(=O)(=O)N2CCC(C(=O)NCCCOC(C)C)CC2)cc1	0	0	-
COc1ccc(-n2c(COc3cccc4ccccc34)nnc2SCC(=O)NCc2ccco2)cc1	0	0	-
Cc1ccc(C(=O)NNC(=O)C2CCCN(c3ncccn3)C2)cc1 (centres undefined)	0	6.56	-
CC(C)(C)[C@H]1C=C(C(=O)Nc2ccccc2)O[C@@H](OCCCCO)C1	-	0	-
